# According to publication PMC4336329 (PLoS ONE, 2015):
# About 14,000 (4.5%) of roughly 310,000 compounds showed an effect of 50% or more. The effect is printed as a negative number. What follows is part of a selection rich in strong results, with near analogues and random picks from the rest.
# Target: human ether-à-go-go-related gene (hERG) potassium channel (human, UniProt Q12809)
# Assay: primary screen, population patch clamp on CHO cells stably expressing hERG; higher = less effect of the substance
# 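Also: peak tail current of the secondary pulse compared with the same well before compound.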
# Chain of human ether-à-go-go-related gene (hERG) potassium channel (Q12809 whole entry, looked up): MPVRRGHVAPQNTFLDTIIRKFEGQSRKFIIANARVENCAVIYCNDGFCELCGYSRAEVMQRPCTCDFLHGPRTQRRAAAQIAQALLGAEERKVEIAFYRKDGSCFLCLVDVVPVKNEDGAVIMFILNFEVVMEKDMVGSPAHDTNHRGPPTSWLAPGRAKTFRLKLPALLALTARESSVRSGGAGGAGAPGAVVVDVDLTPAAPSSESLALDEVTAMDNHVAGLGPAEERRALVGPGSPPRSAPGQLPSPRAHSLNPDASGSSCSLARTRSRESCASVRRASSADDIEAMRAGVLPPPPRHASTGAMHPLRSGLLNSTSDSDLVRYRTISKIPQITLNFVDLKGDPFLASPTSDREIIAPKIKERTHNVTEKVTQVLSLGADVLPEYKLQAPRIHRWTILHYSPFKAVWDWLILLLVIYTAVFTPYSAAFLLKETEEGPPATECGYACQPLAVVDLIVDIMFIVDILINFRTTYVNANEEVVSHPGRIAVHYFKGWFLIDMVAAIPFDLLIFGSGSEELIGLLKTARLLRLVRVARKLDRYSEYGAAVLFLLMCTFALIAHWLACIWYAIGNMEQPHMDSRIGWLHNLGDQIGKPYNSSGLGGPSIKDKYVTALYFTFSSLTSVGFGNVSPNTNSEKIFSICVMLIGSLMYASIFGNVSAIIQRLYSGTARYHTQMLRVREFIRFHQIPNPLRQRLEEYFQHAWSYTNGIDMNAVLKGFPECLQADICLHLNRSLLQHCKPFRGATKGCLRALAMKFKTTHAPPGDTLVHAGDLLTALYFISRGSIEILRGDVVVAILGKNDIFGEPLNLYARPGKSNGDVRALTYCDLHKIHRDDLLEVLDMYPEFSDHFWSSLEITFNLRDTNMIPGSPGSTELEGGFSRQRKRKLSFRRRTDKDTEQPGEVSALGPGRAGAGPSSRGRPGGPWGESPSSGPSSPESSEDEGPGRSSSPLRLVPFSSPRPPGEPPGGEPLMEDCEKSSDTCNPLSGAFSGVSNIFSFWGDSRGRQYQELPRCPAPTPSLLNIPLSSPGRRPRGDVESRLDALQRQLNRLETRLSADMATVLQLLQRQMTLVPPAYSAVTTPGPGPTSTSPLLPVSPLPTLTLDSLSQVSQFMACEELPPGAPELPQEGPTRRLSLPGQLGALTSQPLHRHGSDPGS
row,SMILES,"hERG current change (%, negative = inhibition) at 10uM"
1,O=c1c(Br)c(N2CCCCC2)cnn1-c1ccccc1,-16.5%
2,COc1ccc(Cn2cc(C(=O)c3ccccc3)c(=O)c3cc(OC)ccc32)cc1,-31.3%
3,NC(=O)CCn1cnc2ccccc21,6.28%
4,COc1cc(CC(NC(C)=O)C(=O)NC2CCN(c3c(Cc4ccccc4)c(C)nc4ncnn34)CC2)cc(OC)c1 (stereo not drawn),12%
5,COc1ccccc1C(=O)NC(C)c1ccccc1 (stereo not drawn),18.6%
6,CCc1ccc(NC(=O)c2cc(C(C)C)on2)cc1,-27.3%
7,O=C(NS(=O)(=O)Nc1ccccn1)c1c[nH]c2ccccc12,15.4%
8,CCOC(=O)C1(CCOc2ccccc2)CCN(Cc2ccc3c(c2)OCCO3)CC1,-73.3%
9,CCOC(=O)c1c(CCl)nc2ccccc2c1-c1ccccc1,5.72%
10,COc1ccc(CNc2nc(SCc3cc(=O)n4cc(Cl)ccc4n3)nc3ccccc23)cc1,-44%
11,COc1ccc(N2CC(C(=O)Nc3nc4ccc(OC)cc4s3)CC2=O)cc1 (stereo not drawn),-58.8%
12,CCOc1ccc(C(=O)N2CCN(c3ncccn3)CC2)cc1,-9.8%
13,O=C(Nc1cccc(S(=O)(=O)N2CCOCC2)c1)c1cc([N+](=O)[O-])ccc1N1CCOCC1,-15.2%
14,CCOC(=O)C1CCCN(C(=O)c2sc3nc(-c4ccc(OC)cc4)cn3c2C)C1 (stereo not drawn),-55.4%
15,Cc1ccc(C(=O)OCC(=O)Nc2ccc3[nH]c(=O)[nH]c3c2)cc1S(=O)(=O)N1CCOCC1,4.19%
16,O=S(=O)(c1cccs1)N1CCN(c2ccc(F)cc2)CC1,-43.1%
17,CCOc1ccc(Cn2c3ccc(OC)cc3c3nc4ccccc4nc32)cc1,15.4%
18,COc1cc(C(=O)Nc2ccccc2N2CCOCC2)ccc1OCc1c(C)noc1C,-28.8%
19,CCCn1c(SCc2cc(=O)[nH]c3ccccc23)nc2c1c(=O)n(C)c(=O)n2C,-7.61%
20,Nc1nc(Cl)cc(-c2ccccc2)n1,-4.54%
21,CN1CCN(c2ccc(-c3cccc(NC(=O)COc4ccc(Cl)cc4Cl)c3)nn2)CC1,6.83%

row,SMILES,"hERG current change (%, negative = inhibition) at 10uM"
1,CCc1ccc(NC(=O)C(=O)NCCN2CCN(C(=O)c3ccco3)CC2)cc1,-67%
2,COCCNc1cc(C)nc2ccccc12.Cl,-10.8%
3,CCOC(=O)c1sc(=NC(=O)c2cccc(C)c2)n(C)c1C,8.38%
4,COc1ccccc1C(=O)NC(CCSC)C(=O)N1CCN(C/C=C/c2ccccc2)CC1 (stereo not drawn),-109%
5,O=C(NCCC1=CCCCC1)C1CCN(Cc2cnn(-c3ccccc3)c2-n2cccc2)CC1,-51.8%
6,Cc1nnc(NC(=O)CSc2nnc(CNC(=O)c3ccc(S(=O)(=O)N(C)C)cc3)o2)s1,22.6%
7,Oc1ccc(-c2nnc(SCc3ccccc3)o2)cc1,-8.15%
8,Cc1c(C(=O)N2CCN(c3ccccc3)CC2)oc2c(Cl)cccc12,4.82%
9,CS(=O)(=O)O.Cc1ccc(N(CC2=NCCN2)c2cccc(O)c2)cc1,-51.2%
10,Cc1ccc(-n2ncc3c2CCCC3NC(=O)c2csnn2)cc1C (stereo not drawn),-33.2%
11,Cc1cc(C(=O)Nc2ccc3c(c2)OCCO3)c2ccccc2n1,18.4%
12,CCOc1ccc(CCNC(=O)COC(=O)c2ccc(OC)c(OC)c2OC)cc1OCC,12.2%
13,COC(=O)c1c(C)[nH]c(C=O)c1-c1ccccc1,10.3%
14,O=C(c1ccc(Br)c([N+](=O)[O-])c1)N1CCN(Cc2ccccc2)CC1,-61.2%
15,COc1ccc(NC(=O)CN(C)C(=O)c2ccc(N3CCOCC3)c([N+](=O)[O-])c2)cc1,-46.3%
16,Cn1cc(CN2CCCC(C(=O)Nc3cccc(-n4cccn4)c3)C2)cn1 (stereo not drawn),-5.79%
17,O=C(CN(Cc1ccco1)C(=O)Cn1nnc(-c2cccs2)n1)NCC1CCCO1 (stereo not drawn),6.63%
18,COc1ccc(NC(=O)C(=O)NCCN2CCN(C(=O)c3ccco3)CC2)cc1,-11.1%
19,CN=CC1=C(O)c2ccccc2C1=O,14.7%
20,CCN(CC)c1cc(C)c2cc(NC(=O)c3ccc(Br)o3)ccc2n1,-76.1%
21,COC(=O)C1=C(C)N(Cc2ccccc2)C(=O)N[C@H]1c1ccccc1,-13.5%

row,SMILES,"hERG current change (%, negative = inhibition) at 10uM"
1,CCOc1cccc(C(=O)Nc2ccccc2N2CCN(C(=O)C(C)C)CC2)c1,-70%
2,CN1/C(=C\C=O)C(C)(C)c2ccccc21,12.9%
3,CCOC(=O)c1sc(N(Cc2ccccc2)C(=O)COC(=O)c2ccccc2O)nc1C,-5.14%
4,Cc1ccc(NC(=O)N2CCN(Cc3ccc4c(c3)OCO4)CC2)cc1,-33.8%
5,O=C(c1ccc(-n2cncn2)c([N+](=O)[O-])c1)N1CCN(c2cccc(Cl)c2)CC1,-68.5%
6,OC1CCN(Cc2ccc3ccccc3c2)CC1,13.4%
7,N#Cc1cnn2c(C(F)(F)F)c3c(nc12)CCCC3,-5.18%
8,Cc1ccc(C(=O)N/C(=C\c2ccc([N+](=O)[O-])cc2)C(=O)NCCc2ccccc2)cc1,-33.8%
9,Cc1ccc(-c2ccc(/C=N/NC(=O)CN3CCCC3)o2)cc1Cl,-90.2%
10,Cc1ccc(S(=O)(=O)c2nc(-c3cccs3)oc2NCCCN(C)C)cc1,-67.8%
11,CC[C@H](C)[C@H](NC(N)=O)C(=O)NCCc1ccc(OC)cc1,-0.532%
12,Cc1cc(S(=O)(=O)N2CCc3ccccc3C2)ccc1F,7.2%
13,Cc1ccccc1NC(=O)CN1C(=O)N/C(=C\c2ccc(N3CCOCC3)c(F)c2)C1=O,10.8%
14,O=C(O)c1ccc2c(c1)OCCO2,3.19%
15,O=C(CCC(=O)N1CCOc2ccc(Cl)cc21)NCc1ccccc1,-21.7%
16,CC1CCCN(Cc2ccc(OCc3ccccc3)cc2)C1 (stereo not drawn),-43.3%
17,COc1ccc(-c2nc(CN3CCN(c4cc(C)nc(C)c4)CC3)c(C)o2)c2ccccc12,-73.6%
18,O=C(O)c1ccc(NC(=O)c2ccccc2NC(=O)c2cccc(F)c2)cc1,20.2%
19,O=C(CNC(=S)N(Cc1ccccc1Cl)C1CCCC1)NCCCN1CCOCC1,7.4%
20,O=C(CSc1nc2c(cnn2-c2ccccc2)c(=O)[nH]1)N1N=C(c2cccs2)CC1c1ccc(F)cc1 (stereo not drawn),16%
21,CCOC(=O)c1cnc(SCC(=O)N2CCN(C(=O)c3ccco3)CC2)nc1N,-29.3%

row,SMILES,"hERG current change (%, negative = inhibition) at 10uM"
1,O=C(CC1SC(N2CCCC2)=NC1=O)Nc1ccc(C(=O)N2CCCC(C(F)(F)F)C2)cc1 (stereo not drawn),18.8%
2,CN(C)Cc1c(C(=O)N/N=C/c2ccncc2)nnn1-c1nonc1N,3.67%
3,Cc1nc2sccn2c(=O)c1S(=O)(=O)NCc1ccccc1,-2.53%
4,CCN(CC#CCC1(O)c2ccccc2-c2ccccc21)C(C)C,-9.99%
5,Cl.OC(c1ccccc1)(C1CCCCC1)C(CN1CCOCC1)c1ccccc1 (stereo not drawn),-12.5%
6,CCn1c(SCC(=O)N2CCN(c3ccccc3)CC2)nc2c(c1=O)SC(C)C2 (stereo not drawn),-48.2%
7,Cc1cccc(NC(=O)CSc2ccc(-c3ccco3)nn2)c1,-59.5%
8,Cc1ccc(NS(=O)(=O)c2ccc3oc(=O)ccc3c2)cc1Cl,3.79%
9,CC(=O)c1ccc(OCC(O)CN2CCN(Cc3ccc4c(c3)OCO4)CC2)cc1.Cl (stereo not drawn),-49.8%
10,COc1ccc(OCC(=O)N2CCN(Cc3ccc4c(c3)OCO4)CC2)cc1,-12.2%
11,COc1ccc(N2CCN(CCCN)CC2)cc1,8.6%
12,CCOC(=O)c1cnn(Cc2ccccc2Cl)c1N,-11%
13,COc1ccc(S(=O)(=O)N2CCCC(C(=O)N3CCN(C)CC3)C2)cc1Cl (stereo not drawn),-12.4%
14,O=C(NC(Cc1ccccc1)C(=O)O)/C(=C\c1ccc(F)cc1)NC(=O)c1ccccc1 (stereo not drawn),11.1%
15,O=C(CN1CCc2ccccc2C1)Nc1cc(S(=O)(=O)N2CCOCC2)ccc1N1CCCC1,0.983%
16,COc1cccc(-n2cc3c(=O)n(C)c(=O)n(C)c3c2)c1,-3.89%
17,COc1ccc(CN2CCN(Cc3cn(C)nc3-c3ccccc3)CC2CCO)c(C)c1C (stereo not drawn),-72.4%
18,CCCn1c(=O)c(C(=O)NNC(=O)c2cccc([N+](=O)[O-])c2)c(O)c2ccccc21,-21.7%
19,CC1(C)Cc2c(cnn2-c2ccccc2)C(NC(=O)CCCn2cncn2)C1 (stereo not drawn),-1.88%
20,COc1cc(C)ccc1OCCOCCOc1ccc(C)cc1[N+](=O)[O-],-36.1%
21,Cc1csc(NC(=O)c2cccnc2)n1,13.5%
